In PubChem BioAssay (Tox21):
Inconclusive results are not listed. Activity calls are given as the source filed them. Unless noted, calls follow the shape of the dose curve; as a rule, active = well fitted curve in the direction sought with a large enough effect in the repeat runs; inconclusive = weak or mixed curves; inactive = no such curve, though single readings can be large; an effect the other way counts as inactive or inconclusive.

How the values were obtained:
[1] = qHTS assay to identify small molecule agonists of the hypoxia (HIF-1) signaling pathway - cell viability counter screen (AID 1224844; calls by dose curve; also: nearly all actives have a fitted effect of over 50% in size)
Outline: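 Cytotoxicity was measured in parallel with the HRE-driven beta-lactamase readout: after 17 hrs of compound exposure at 37C, HRE-bla ME-180 cells received CellTiter-Glo and luminescence was recorded 30 min later.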

[2] = qHTS assay to identify small molecule agonists of H2AX (AID 1224845; active = well fitted activation curve with a large enough effect in the signal ratio in the repeat runs, not every such curve was filed as active; the % refers to the signal ratio)
Outline: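 Wild-type CHO-K1 cells plated overnight, then exposed 3 hr at 37C to compounds at 15 concentrations (0.76% DMSO). Lysed, then HTRF anti-pH2AX(S139)-cryptate/anti-H2AX-d2 detection after 24 hr at room temperature; emissions 665 and 620 nm.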

[3] = qHTS assay to identify small molecule agonists of the hypoxia (HIF-1) signaling pathway (AID 1224846; active = well fitted activation curve with a large enough effect in the signal ratio in the repeat runs, not every such curve was filed as active; the % refers to the signal ratio)
Outline: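 Compounds from the Tox21 10K library, dissolved in DMSO, are tested for induction of a hypoxia response element–controlled beta-lactamase reporter in ME-180 cells. Exposure lasts 17 hrs at 37C after a 5 hr settling period, followed by CCF4-AM FRET substrate.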

[4] = qHTS assay to identify small molecule agonists of H2AX - cell viability counter screen (AID 1224847; calls by dose curve; also: nearly all actives have a fitted effect of over 30% in size; also: potency is read from the fitted curve at half-maximal effect)
Outline: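 Quantitative HTS viability measurement: CHO-K1 wild-type cells in serum (10% FBS) medium, short 3 hr drug exposure at 37C with 0.76% DMSO, CellTiter-Glo luminescent detection.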

[5] = qHTS assay to identify small molecule antagonists of the estrogen related receptor (ERR) signaling pathway from Tox21 library (AID 1224848); also: nearly all actives have a fitted effect of over 50% in size; also: potency is read from the fitted curve at half-maximal effect
Outline: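 First, 2,000 ERR cells per well were plated and held 6 h at 37 C/5% CO2. Next, compounds in DMSO were pinned in and left 18 h at 37 C. Finally, ONE-Glo was added and luminescence read after 30 min at room temperature.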

[6] = qHTS assay to identify small molecule agonists of the estrogen related receptor (ERR) signaling pathway from Tox21 library (AID 1224849; calls by dose curve; also: nearly all actives have a fitted effect of over 15% in size); details: ERR reporter cell line, ONE-Glo luciferase, 18 h; at 92.4 µM (top of the series) unless noted
Outline: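 Cells carrying the ERR reporter were plated and allowed to settle for 6 h, exposed to library compounds for 18 h at 37 C, then lysed with ONE-Glo and luminescence measured.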

[7] = qHTS RealTime-Glo MT Cell Viability Assay in HepG2 cells - 24 hour (AID 1224867); also: nearly all actives have a fitted effect of over 50% in size
Outline: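 Luminescence read-out: viable HepG2 cells reduce a prosubstrate to a NanoLuc substrate, giving a signal proportional to live cell number. Reads taken at 0, 8, 16, 24, 32 and 40 h of compound exposure at 37 C.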

[8] = qHTS RealTime-Glo MT Cell Viability Assay in HEK293 cells - 32 hour (AID 1224868); also: nearly all actives have a fitted effect of over 50% in size; also: potency is read from the fitted curve at half-maximal effect
Outline: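 Nonlytic real-time viability readout: viable cells convert prosubstrate to NanoLuc substrate, giving luminescence proportional to live cell number. HEK293, 600 cells/well, compound added after 5 h, continuous culture at 37 C.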

[9] = A CellTox Green Cytotoxicity Assay to monitor cytotoxicity in HEK293 cells - 0 hour (AID 1224869); also: nearly all actives have a fitted effect of over 50% in size
Outline: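 Cells (HEK293, 600/well) and dye reagent are dispensed together. After 5 h at 37 C, 23 nL compound is pinned in. Plates stay at 37 C for 40 h with fluorescence read at 0h, 8h, 16h, 24h, 32h and 40h.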

[10] = qHTS RealTime-Glo MT Cell Viability Assay in HepG2 cells - 40 hour (AID 1224870); also: nearly all actives have a fitted effect of over 50% in size
Outline: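 HepG2 cells mixed with RealTime-Glo MT reagents (NanoLuc plus cell-permeant prosubstrate) were seeded at 600 cells/well, incubated 5 h at 37 C/5% CO2, then pinned with compounds in DMSO; nonlytic luminescence tracked viability during 40 h treatment.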
% is scaled to controls: 0 for no effect and ±100 for the full control effect.

O=C(NC(=O)c1c(F)cccc1F)Nc1ccc(OC(F)(F)C(F)OC(F)(F)F)c(Cl)c1 (stereo unspecified)
inactive: Potency [1] | Potency [2] | outcome [3] | Potency [4] | Potency [5] | activity change, positive = activation [6] -11.9% [at 42.5 µM] | Potency [7] | Potency [8] | Potency [9] | Potency [10]

N#Cc1cc(I)c(O)c(I)c1
inactive: Potency [1] | Potency [2] | outcome [3] | activity change, positive = activation [6] -66.8% | Potency [7] | Potency [9] | Potency [10]
active: Potency [4] 28.4 µM | Potency [5] 24.3 µM

Nc1nc(=S)[nH][nH]1
inactive: Potency [1] | Potency [2] | outcome [3] | Potency [4] | Potency [5] | activity change, positive = activation [6] 4.5% | Potency [7] | Potency [8] | Potency [9] | Potency [10]

CCC(Cl)CCl (stereo unspecified)
inactive: Potency [1] | Potency [2] | outcome [3] | Potency [4] | Potency [5] | activity change, positive = activation [6] -1.76% | Potency [7] | Potency [8] | Potency [9]

O=C(O)COc1ccc(Cl)cc1
inactive: Potency [1] | Potency [2] | outcome [3] | Potency [4] | Potency [5] | activity change, positive = activation [6] 1.55% | Potency [7] | Potency [8] | Potency [9] | Potency [10]

CO/C=C(/C(=O)OC)c1ccccc1COc1cccc(C(F)(F)F)n1
inactive: Potency [1] | Potency [2] | outcome [3] | activity change, positive = activation [6] -45% | Potency [7] | Potency [9] | Potency [10]
active: Potency [4] 17.9 µM | Potency [5] 0.485 µM | Potency [8] 19.5 µM

OCCCBr
inactive: Potency [1] | Potency [2] | outcome [3] | Potency [4] | Potency [5] | activity change, positive = activation [6] -6.8% | Potency [7] | Potency [8] | Potency [9]

CC1Sc2c(C(=O)O)c(=O)c3cc(F)c(N4CCNCC4)cc3n21 (stereo unspecified)
inactive: Potency [1] | Potency [2] | outcome [3] | Potency [4] | Potency [5] | activity change, positive = activation [6] 11.7% [at 42.5 µM] | Potency [7] | Potency [8] | Potency [9] | Potency [10]

COc1cc(Cl)c(OC)cc1Cl
inactive: Potency [1] | Potency [2] | outcome [3] | Potency [4] | Potency [5] | activity change, positive = activation [6] 0.702% | Potency [7] | Potency [8] | Potency [9]

[O-][Cl+]O
inactive: Potency [1] | Potency [2] | outcome [3] | Potency [4] | Potency [5] | activity change, positive = activation [6] 8.47% | Potency [8] | Potency [9]

COc1cc(CC(C)N)cc2c1OCO2 (stereo unspecified)
inactive: Potency [1] | Potency [2] | outcome [3] | Potency [4] | Potency [5] | activity change, positive = activation [6] -3.18% | Potency [7] | Potency [8] | Potency [9] | Potency [10]

CCCCN=C=O
inactive: Potency [1] | Potency [2] | outcome [3] | Potency [4] | Potency [5] | activity change, positive = activation [6] 1.38% | Potency [7] | Potency [8] | Potency [9] | Potency [10]

CC(C)=CCOc1c2occc2cc2ccc(=O)oc12
inactive: Potency [1] | Potency [2] | outcome [3] | Potency [4] | Potency [5] | activity change, positive = activation [6] -9.71% [at 42.5 µM] | Potency [8] | Potency [9] | Potency [10]

CO/N=C(/C(=O)OC)c1ccccc1COc1ccccc1C
inactive: Potency [1] | Potency [2] | outcome [3] | activity change, positive = activation [6] -47.7% | Potency [8] | Potency [9]
active: Potency [4] 2.84 µM | Potency [5] 1.54 µM

C=COC(C)=O
inactive: Potency [1] | Potency [2] | outcome [3] | Potency [4] | Potency [7] | Potency [8] | Potency [9]

Cc1ccc(N)cc1C
active: activity change, positive = activation [6] 19.9%
inactive: Potency [1] | Potency [2] | outcome [3] | Potency [4] | Potency [5] | Potency [8] | Potency [9] | Potency [10]

CN(N=O)c1ccc([N+](=O)[O-])cc1
inactive: Potency [1] | Potency [2] | outcome [3] | Potency [4] | Potency [7] | Potency [8] | Potency [9] | Potency [10]

O=C(NCc1cccnc1)Nc1ccc([N+](=O)[O-])cc1
active: Potency [8] 49 µM
inactive: Potency [1] | Potency [2] | outcome [3] | Potency [4] | Potency [7] | Potency [9] | Potency [10]

CC(O)(CS(=O)(=O)c1ccc(F)cc1)C(=O)Nc1ccc(C#N)c(C(F)(F)F)c1 (stereo unspecified)
inactive: Potency [1] | Potency [2] | outcome [3] | activity change, positive = activation [6] -29.9% [at 42.5 µM] | Potency [9]
active: Potency [4] 41.6 µM

Clc1cc(Cl)c(Cl)c(Cl)c1
inactive: Potency [1] | Potency [2] | outcome [3] | Potency [4] | Potency [7] | Potency [8] | Potency [9] | Potency [10]

CCOP(=S)(OCC)SCSCC
inactive: Potency [1] | Potency [2] | outcome [3] | Potency [4] | Potency [7] | Potency [8] | Potency [9]

NCCCNCCCN
inactive: Potency [1] | Potency [2] | outcome [3] | Potency [4] | Potency [7] | Potency [8] | Potency [9] | Potency [10]

CCCN(CCC)c1c([N+](=O)[O-])cc(S(C)(=O)=O)cc1[N+](=O)[O-]
inactive: Potency [1] | Potency [2] | outcome [3] | Potency [4] | activity change, positive = activation [6] -24.5% | Potency [7] | Potency [9] | Potency [10]
active: Potency [8] 13.8 µM
